Experimental findings from PubChem BioAssay (Tox21) are described below.

Inconclusive results are not listed. Values without a mark were called inactive. Activity calls are given as the source filed them. Unless noted, calls come from the whole dose curve; as a rule, active = well fitted curve in the direction sought with a large enough effect in the repeat runs; inconclusive = weak or mixed curves; inactive = no such curve, though single readings can be large; an effect the other way counts as inactive or inconclusive.

Test [1] is described as follows: qHTS assay to identify small molecule antagonists of the estrogen related receptor (ERR) signaling pathway from Tox21 library - cell viability counter screen (AID 1224834). Note: nearly all actives have a fitted effect of over 30% in size. Note: potency is the fitted concentration of half-maximal effect. In a few lines: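 Cytotoxicity of test substances is gauged in the same ERR cells used for the antagonist screen, after 17.5 h of compound treatment at 37 C, by CellTiter-Fluor fluorescence measured after 30 min.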
Background: Quantitative high-throughput screening tests each substance at several concentrations.

Test [2] deals with Luciferin 4-monooxygenase (Photinus pyralis) (UniProt P08659). The experiment in a line: qHTS assay to identify small molecule inhibitors of firefly luciferase (AID 1224835). For activity change, negative = inhibition: series mostly up to about 120 µM. Note: nearly all actives have a fitted effect of over 25% in size. Note: potency is the fitted concentration of half-maximal effect. In a few lines:
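Biochemical qHTS: compounds run as interplate titrations against purified firefly enzyme, with D-luciferin and ATP each at its KM concentration. Light output recorded by CCD imaging.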

The nature of test [3]: qHTS assay to identify small molecule agonists of the constitutive androstane receptor (CAR) signaling pathway - cell viability counter screen (AID 1224836). Note: series mostly up to about 92 µM; nearly all actives have a fitted effect of over 45% in size. In a few lines: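 Double-stable HepG2 hepatoma cells (hCAR plus CYP2B6-2.2kb) are treated for 23 h at 37 C with test compounds in 15-point concentration series. PK11195 at 0.75 uM final is co-added. Cell viability is quantified by CellTiter-Fluor.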

The target in test [4] is Nuclear receptor subfamily 1 group I member 3 (Homo sapiens) (UniProt Q14994). The test can be described thus: qHTS assay to identify small molecule antagonists of the constitutive androstane receptor (CAR) signaling pathway (AID 1224838). Note: nearly all actives have a fitted effect of over 40% in size. Note: potency is the fitted concentration of half-maximal effect. In a few lines:
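Compounds were titrated across 15 concentrations onto HepG2 cells double-stably expressing hCAR and a CYP2B6-2.2kb reporter, together with 50 nM CITCO (final). After 24 h at 37 C, luciferase activity was measured by luminescence.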

For test [5] the target is unchanged. The test can be described thus: qHTS assay to identify small molecule agonists of the constitutive androstane receptor (CAR) signaling pathway (AID 1224839). Note: nearly all actives have a fitted effect of over 15% in size. Note: potency is the fitted concentration of half-maximal effect. The essentials: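 Readout: firefly luciferase luminescence via ONE-Glo. System: HepG2 double-stable for hCAR and CYP2B6-2.2kb. Conditions: 15-point compound titration, PK11195 at 0.75 uM final, 24 h incubation.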

A short description of test [6]: qHTS assay to identify small molecule antagonists of the estrogen related receptor signaling pathway with the pleiotropic PPARgamma coactivator (PGC) from Tox21 10K library - cell viability counter screen (AID 1224840; active = well fitted cell-killing curve with a large enough effect in the repeat runs, not every such curve was filed as active; note: nearly all actives have a fitted effect of over 40% in size; note: potency is the fitted concentration of half-maximal effect). In a few lines: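 Step one, plate 2,000 PGC/ERR cells per well; step two, incubate 6 h at 37 C/5% CO2; step three, pin-transfer compounds; step four, incubate 17.5 h; step five, add CellTiter-Fluor and read fluorescence after 30 min.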

A short description of test [7]: qHTS assay to identify small molecule antagonists of the constitutive androstane receptor (CAR) signaling pathway - cell viability counter screen (AID 1224837). For activity change, negative = cytotoxicity: series mostly up to about 92 µM. Note: nearly all actives have a fitted effect of over 45% in size. Note: potency is the fitted concentration of half-maximal effect. The essentials: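 Multiplexed cytotoxicity read-out for the CAR antagonist screen: double-stable HepG2-CYP2B6-hCAR cells co-treated with 50 nM CITCO (final) and compound over 15 concentrations, incubated 23 hr, then assessed by CellTiter-Fluor fluorescence.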

A short description of test [8]: qHTS assay to identify small molecule antagonists of the estrogen related receptor signaling pathway with the pleiotropic PPARgamma coactivator (PGC) from Tox21 10K library (AID 1224841; call rule not given here; note: actives are mostly falling curves and most rising ones were filed inactive; nearly all actives have a fitted effect of over 50% in size; note: potency is the fitted concentration of half-maximal effect; for activity, negative = inhibition: series mostly up to about 92 µM). The essentials:
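Antagonism in this quantitative HTS is taken from loss of luciferase signal in PGC/ERR cells. Cells (2,000/well) are treated with compounds in DMSO after a 6 h settling period and read by One-Glo luminescence after 18 h.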

The nature of test [9]: qHTS assay to identify small molecule agonists of the estrogen related receptor signaling pathway with the pleiotropic PPARgamma coactivator (PGC) from Tox21 10K library (AID 1224842). Note: nearly all actives have a fitted effect of over 15% in size. Note: potency is the fitted concentration of half-maximal effect. The essentials: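 PGC/ERR reporter cell line, 2,000 cells per well, incubated 6 h at 37 C before 23 nL compound in DMSO was added. After 18 h at 37 C, One-Glo luminescence read following 30 min at room temperature.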
% is set by controls: 0 for no effect and ±100 for the full control effect.

Chain of Luciferin 4-monooxygenase (Photinus pyralis) (P08659 whole entry, looked up): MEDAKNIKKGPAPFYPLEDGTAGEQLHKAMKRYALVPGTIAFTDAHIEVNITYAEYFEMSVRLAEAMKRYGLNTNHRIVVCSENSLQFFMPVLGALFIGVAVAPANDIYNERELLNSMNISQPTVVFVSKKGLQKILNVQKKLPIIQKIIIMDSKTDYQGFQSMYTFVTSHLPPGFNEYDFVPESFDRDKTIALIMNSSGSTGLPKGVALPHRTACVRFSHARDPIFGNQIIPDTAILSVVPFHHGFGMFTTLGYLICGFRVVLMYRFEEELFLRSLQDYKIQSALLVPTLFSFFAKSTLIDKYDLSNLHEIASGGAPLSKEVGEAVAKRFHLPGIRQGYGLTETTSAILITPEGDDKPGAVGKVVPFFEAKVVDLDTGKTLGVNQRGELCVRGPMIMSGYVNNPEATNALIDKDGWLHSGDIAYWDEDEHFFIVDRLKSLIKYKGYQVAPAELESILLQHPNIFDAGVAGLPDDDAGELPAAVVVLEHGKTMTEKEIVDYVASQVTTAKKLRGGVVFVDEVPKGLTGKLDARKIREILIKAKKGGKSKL
Chain of Nuclear receptor subfamily 1 group I member 3 (Homo sapiens) (Q14994 whole entry, looked up): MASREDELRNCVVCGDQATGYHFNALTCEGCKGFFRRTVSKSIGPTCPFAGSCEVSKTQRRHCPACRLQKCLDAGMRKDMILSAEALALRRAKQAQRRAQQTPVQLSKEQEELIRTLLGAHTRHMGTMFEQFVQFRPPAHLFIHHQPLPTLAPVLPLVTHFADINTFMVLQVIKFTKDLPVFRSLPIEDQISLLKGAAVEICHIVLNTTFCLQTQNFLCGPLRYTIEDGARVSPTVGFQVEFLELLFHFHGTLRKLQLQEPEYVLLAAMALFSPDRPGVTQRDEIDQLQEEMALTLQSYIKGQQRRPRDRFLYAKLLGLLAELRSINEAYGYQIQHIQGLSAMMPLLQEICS

On to `CC(C)=CCC[C@](C)(O)[C@@H]1CC=C(C)CC1`, for which the Potency result in test [1], in test [2], in test [3], in test [4], in test [5] and in test [6] was “inactive” in each case.
In the case of `Cc1nc(-c2ccccn2)ncc1C(=O)Nn1cc(C)c2cc(F)ccc21`, the Potency entry in [1], in [2], in [5] and in test [9] was “inactive” in each case. Moreover, the Potency was 24.3 µM (active) in test [7], 13.7 µM (active) in test [4] and 38.6 µM (active) in test [8].
As to `C=CCc1cc(OC)c(O)c(C(=O)NCCO)c1`, the Potency result in test [1], in test [2], in test [3], in test [4], in test [5] and in test [6] was “inactive” throughout.
As to `Nc1ccc(Oc2ccc(N)c(N)c2)cc1`, the Potency in test [1] was 27.3 µM (active); in test [2] it was 7.96 µM (active); in [5], 2.43 µM (active); in test [6] it was 48.6 µM (active); in [9], 9.69 µM (active). Moreover, the Potency entry in test [3], in test [4] and in test [8] was “inactive” throughout.
Turning to `C=CC1CO1` (stereo not drawn), the Potency result in test [1], in test [2], in [3] and in test [6] was “inactive” in each case.
Take `CC(C)S`: the Potency entry in test [1], in test [2], in test [3], in [7], in test [6] and in test [8] was “inactive” each time. Besides, the Potency entry in test [9] is “inactive”.
`COc1cc(C)ccc1C(C)C`: the Potency entry in [1], in test [2], in test [3], in [7], in test [6] and in test [8] was “inactive” each time. Besides, the Potency result in test [9] is “inactive”.
As to `C=CCCC=C`, the Potency entry in [1], in test [2], in test [3], in test [7], in test [6] and in test [8] was “inactive” each time.
In the case of `CO[Si](C)(C)OC`, the Potency entry in test [1], in [2], in [3], in test [4], in [5] and in [6] was “inactive” in each case. Moreover, the Potency entry in test [8] and in [9] was “inactive” throughout.
Take `O=[N+]([O-])c1nccn1CO[C@@H](CO)[C@H](O)CO`: the Potency result in test [1], in [2], in test [3], in test [7], in [6] and in [8] was “inactive” in each case. Besides, in test [9], the Potency result is “inactive”.
Regarding `CCCCC(=O)O[C@]1(C(=O)CO)[C@H](C)C[C@H]2[C@@H]3CCC4=CC(=O)C=C[C@]4(C)[C@@]3(F)[C@@H](O)C[C@@]21C`, the Potency entry in test [1], in [2], in [3], in [7], in [6] and in [8] was “inactive” each time. Also, the Potency entry in [9] was “inactive”.
In the case of `COC(=O)c1ccc2cc(C(=O)OC)ccc2c1`, the viability change, negative = cytotoxic in test [1] is -1.01% [at 19 µM]; in test [3], 6.04% [at 19 µM]; in [6] it was 1.78% [at 19 µM]. Moreover, in test [2], the activity change, negative = inhibition was -7.06% [at 23.6 µM]. The activity change, negative = cytotoxicity in [7] was -9.38% [at 19 µM]. Further, in test [8], the activity, negative = inhibition was 221% [at 19 µM]. Also, in [9], the Potency is 4.44 µM (active).
Take `O=C(CCCl)NCc1ccccc1`: the Potency result in test [1], in test [2], in [3], in test [4], in [5] and in test [6] was “inactive” each time. Further, the Potency entry in [8] and in [9] was “inactive” throughout.
As to `CCCNC(C)C(=O)Nc1c(C)csc1C(=O)OC` (stereo not drawn), the Potency entry in test [1], in test [2], in [3], in [5], in test [6] and in [8] was “inactive” throughout.
Consider `NNS(=O)(=O)c1ccc(Oc2ccc(S(=O)(=O)NN)cc2)cc1`, for which the Potency result in test [1], in test [2], in [3], in test [6] and in test [8] was “inactive” in each case.
As to `C[C@@H](N)C(=O)O`, the Potency entry in [1], in test [2], in test [3], in test [4], in [5] and in [6] was “inactive” each time.
As to `CC/C=C\CCOC(=O)C(C)C`, the Potency result in [1], in test [2], in [3] and in test [6] was “inactive” each time.
For the compound `NCCCN1CCN(CCCN)CC1`, the Potency entry in test [1], in test [2], in [3], in test [4], in test [5] and in test [6] was “inactive” each time.
As to `CCOC(=O)[C@H](CCc1ccccc1)N[C@@H](C)C(=O)N1Cc2cc(OC)c(OC)cc2C[C@H]1C(=O)O`, the Potency result in test [1], in [2], in test [3] and in [6] was “inactive” in each case.
As to `Oc1ccccc1C=NCc1ccccc1`, the Potency entry in test [1], in [3], in test [4], in test [5] and in test [6] was “inactive” in each case. Moreover, the Potency in test [2] is 34.7 µM (active).
As for `CCCCCCn1c(=O)c2c(ncn2C)n(C)c1=O`, the Potency result in [1], in test [2], in test [3], in [4], in [5] and in [6] was “inactive” in each case. In addition, the Potency result in test [8] and in test [9] was “inactive” throughout.
With `CS(=O)(=O)c1ccc([C@@H](O)[C@@H](CF)NC(=O)C(Cl)Cl)cc1`, the Potency entry in test [1], in test [2], in test [3], in test [5] and in [6] was “inactive” each time.
Turning to `CC(=O)OC1C2(C)CCC(C2)C1(C)C` (stereo not drawn), the Potency entry in test [1], in test [2], in test [3], in test [7], in [6] and in test [8] was “inactive” each time. Also, the Potency result in test [9] was “inactive”.
Take `CCN(CC)CCOc1ccc(Cc2ccccc2)cc1`: the Potency result in test [1], in test [2], in test [3], in [4], in test [5] and in [6] was “inactive” throughout.
For the compound `OCCN(CCO)CCN(CCO)CCO`, the Potency entry in test [1], in test [2], in test [3], in test [4], in test [5] and in [6] was “inactive” in each case. In test [8], the Potency result is “inactive”.
